Bioassay records: PubChem, Sanford-Burnham Center for Chemical Genomics
Rows were chosen to be rich in hits. Some 4.1% of all compounds tested hit in one or more screens of this group.
TIM10 inh: inhibits growth of TIM10 yeast strain; inhibition, % at 10 µM; S. cerevisiae TIM10 strain growth, BacTiter-Glo luminescence, 24 h; 1.4% of 330,000 active;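 active = inhibition of 40% or more at the single tested concentration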;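 also: wild-type TIM10 isogenic control strain grown at permissive 25 °C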
tim10-1 inh: tim10-1 yeast growth inhibition. S. cerevisiae tim10-1 ts strain growth, BacTiter-Glo, 24 h. inhibition, % at 20 µM. 2.2% of 330,000 active. AID 463190;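 active = inhibition of at least 40%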;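 also: mutant grown at 25 °C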
NALP1 inh: inhibitors of NALP1 inflammasome in yeast | inhibition, % at 10 µM | S. cerevisiae NALP1/ASC/caspase-1 growth, X-gal OD620, 72 h | AID 2071 | 0.61% of 280,000 active; in the data active = inhibition mostly above about 24%, no sharp cut-off; inactive = mostly below about 32%
tim23-1 inh: tim23-1 yeast growth inhibition | S. cerevisiae tim23-1 growth, BacTiter-Glo luminescence, 24 h | 1.3% of 330,000 active | inhibition, % at 20 µM | AID 463212;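 active = growth inhibition of the mutant yeast at or above 50%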;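 also: temperature-sensitive mutant grown at 25 °C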
NLRP3 yeast inh: NALP3 inhibition in yeast | Yeast reconstituted NLRP3/ASC/caspase-1, beta-gal luminescence, 24 h | inhibition, % at 10 µM | 0.39% of 330,000 active;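 active = inhibition of 50% or more; inactive = inhibition below 50%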
TIM10 conf: confirmation of TIM10 yeast growth inhibitors. shares compounds with TIM10 inh. S. cerevisiae tim10 strain growth, BacTiter-Glo luminescence, 24 h. inhibition, % at 10 µM. 63% of 4,600 active. AID 463215;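 active = inhibition of yeast growth at or above a set limit in either of two replicates at 10 µM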; also: this counterscreen used the strain with wild-type TIM10
Hits are given with their value; . = inactive; / = no result given.

SMILES	TIM10 inh	tim10-1 inh	NALP1 inh	tim23-1 inh	NLRP3 yeast inh	TIM10 conf
O=C(/C=C/c1ccccc1)N1CCN(CCN2C(=O)c3cccc4cccc(c34)C2=O)CC1	.	.	.	.	.	/
O=C(Nc1cccc(-c2ccc(N3CCOCC3)nn2)c1)c1ccc(Cl)cc1	.	.	/	.	.	/
Cc1ccc(C)c(OCCC(=O)OCC(=O)NNC(=O)c2ccccc2)c1	.	.	/	.	.	/
Cc1nonc1OCCNCc1c(C(=O)N2CCCCCCC2)nc2ccc(Cl)cn12	.	.	.	.	.	/
CC(=O)c1sc(N/N=C\c2cccc(Br)c2)nc1C	41	.	.	.	.	.
C=CCSc1nc2ccccc2n1C(=O)/C=C/c1ccc(OC)c(OC)c1	/	/	.	/	/	/
O=C(/C=C/c1cccc(Br)c1)NCC1CCCCC1	41	.	.	.	.	33
COc1ccc(-c2nc(SC)n(C(=O)c3ccco3)n2)cc1	41.9	.	.	.	.	.
CCOC(=O)c1c(C)[nH]c(C(=O)N/N=C/c2ccc(Br)cc2)c1C	50	.	.	.	.	46
COc1ccc(C(=O)Nc2ccc(OCC(F)(F)C(F)F)c(C(F)(F)F)c2)cc1OC	45	.	.	.	.	.
Cc1nc2ccc([N+](=O)[O-])cc2[nH]1	.	.	.	.	.	/
CNC(C)C(=O)NC(C(=O)N1CCCC1C(=O)Nc1ccc2ncccc2c1)C(C)C (stereo unspecified)	.	.	/	.	.	/
COC(=O)C1=C(C)N(c2ccccc2)/C(=C/c2cccs2)C1=O	51	.	.	.	.	35
COc1cc(/C=C(\C#N)C(=O)NCC2CCCO2)c([N+](=O)[O-])cc1OC (stereo unspecified)	.	.	.	.	.	/
COc1ccc(C(=O)Nc2ccc3c(c2)C(=O)c2ccccc2C3=O)cc1OC	.	.	.	.	.	/
CSC1=NC(=O)/C(=C/c2ccc(SC)cc2)S1	49	.	.	.	.	.
COc1ccccc1C1CC(c2ccccc2)=NN1C(=S)Nc1ccccc1 (stereo unspecified)	41	.	.	.	.	.
Cc1nc(Nc2ccc3c(c2)OCCO3)c2oc3ccccc3c2n1	40	.	.	.	.	.
Cc1ccc2[nH]c(-c3cccc(F)c3)cc(=O)c2c1	.	.	.	.	.	/
O=C(COC(=O)CC1CC2CCC1C2)Nc1ccc(F)cc1 (stereo unspecified)	43	.	.	.	.	.
Cc1ccc(CN2CCC(=O)N2)cc1	.	.	.	.	.	/
COc1ccc(C(=O)NNC(=O)OC(C)(C)C)cc1	.	.	/	.	.	/
COc1cccc(CNC(=O)CN2C(=O)COc3ccc(S(=O)(=O)N4CCCCC4)cc32)c1	.	.	.	.	.	/
CC1/C(=N/O)CC(c2ccccc2)N(C)C1c1ccccc1 (stereo unspecified)	51.6	.	.	.	.	55.4
CCCCN1CC(=O)N2[C@H](c3ccc(Cl)cc3)[C@@H]3C(=O)N(CC)C(=O)[C@@H]3[C@]2(C)C1=O	52.6	.	.	.	.	.
SMILES	TIM10 inh	tim10-1 inh	NALP1 inh	tim23-1 inh	NLRP3 yeast inh	TIM10 conf
Oc1ccc(/C=N/n2c3ccccc3c3ccccc32)cc1	44	.	.	.	.	75
CCCN1CCC(=O)N([C@H](CSc2ccc(OC)cc2)c2ccccc2)CC1	.	.	.	.	.	/
CCCNC(=O)c1ccccc1SCc1c(C)noc1C	.	.	.	.	.	/
Cc1ccc(NC(=O)C2CCN(C(=O)OC(C)(C)C)CC2)cc1S(=O)(=O)N1CCCCC1	56	.	/	.	.	.
CCOC(=O)c1cc(S(=O)(=O)Nc2ccc(OC)cc2OC)cn1C	.	.	.	.	.	/
Oc1ccc(N=Nc2c(O)ccc3ccccc23)cc1	53.9	.	/	.	.	64.7
O=C(COc1ccc2c(c1)OCO2)NC12CC3CC(CC(C3)C1)C2	47	.	.	.	.	33
COc1c2c(nc3occc13)C(CC=C(C)C)(OC)C(OC(C)=O)CC2 (stereo unspecified)	46	.	.	.	.	.
Cc1ccc(NC(=O)c2ccc(Cl)c(S(=O)(=O)N3CCCC3)c2)nc1	.	.	/	.	.	/
O=C(Nc1ccc(S(=O)(=O)N2CCOCC2)cc1)c1ccc(Cl)s1	41	.	.	.	.	.
CCCCCOC(=O)c1ccc(NC(=O)c2ccco2)cc1	41	.	.	.	.	.
O=C(Nc1ccc(S(=O)(=O)N2CCCC2)cc1)c1cc(F)c(F)cc1Cl	41	.	.	.	.	33
O=C(CCC(=O)N(CC(=O)NC1CCCC1)c1cccc(F)c1)Nc1nccs1	.	.	.	.	.	/
Cc1sc(NC(=S)NC(=O)c2cccs2)nc1-c1ccc(C(C)C)cc1	.	.	.	.	.	/
COCCN(C(=O)c1ccccc1OC1CCN(S(C)(=O)=O)CC1)C(C)C	.	.	.	.	.	/
CC1=CC(=O)C(C(C)C)=C/C1=N/OC(=O)c1cccc([N+](=O)[O-])c1	43	.	.	.	.	32
COc1cccc(CN(C)C(=O)c2ccccc2Sc2ccccc2C#N)c1OC	.	.	.	.	.	/
CCN(C[C@H]1N[C@@](C)(C(=O)OC)[C@H]2C(=O)N(C)C(=O)[C@@H]12)C(=O)c1ccc(C(C)(C)C)cc1	.	.	/	.	.	/
CCCCC1=C([O-])C2N=CC=CC2=[N+](c2ccccn2)C1=O (stereo unspecified)	.	.	.	.	.	/
CC(=O)c1ccc(NC(=O)COC(=O)Cn2cnc3ccccc32)cc1	.	.	/	.	.	/
COc1ccc(OC)c(-n2c(SCC(N)=O)nnc2-c2c[nH]c3ccccc23)c1	97.6	.	.	.	.	.
Cn1c(CNc2ccc(Cl)cc2)nc2ccccc21	.	.	.	.	.	/
CN1/C(=C\C=C(/C#N)C(=O)Nc2ccc(Cl)cc2)C(C)(C)c2ccccc21	.	.	/	.	.	/
CC(C)OC(=O)c1cc2ccccc2[nH]1	.	.	.	.	.	/
Clc1cccc(Cl)c1CSc1cc2c(nn1)-c1ccccc1CC2	40.5	.	.	.	.	.
O=[N+]([O-])c1cccc(-c2ccc(/C=N/NC(=S)Nc3ccccc3)o2)c1	47	.	.	.	.	48
Cn1cccc1/C=N/NC(=O)c1sc2ccccc2c1Cl	46.3	.	.	.	.	49.4
